Source: the supplement of paper PMC6522484
± gives the standard deviation of the averaged measurements.

Columns and labels:
DLD1 [1] = test: cell viability (CellTiter-Glo) relative to plate median (fraction of plate median); higher = more viable cells; settings: 5 µM; treatment time 24 h; reporter: 7TFP
Method in brief: (§1)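 Colorectal cancer cell lines stably transduced with lentiviral TCF/Wnt firefly luciferase reporters (7TFP or TCF4/Wnt) were seeded in 384-well plates. 24 h later they received library compounds at a final 5 µM for 24 h. Parallel plates were read for firefly luciferase or CellTiterGlo luminescence on a Tecan F500 reader. Each well's signal was normalised to the plate median (webcellHTS2, additive, no log transformation), and the mean of two independent replicates is reported.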

HCT116 = test: as above; settings: 5 µM; treatment time 24 h; reporter: TCF4/Wnt
Method in brief: as §1

SW480 [2] = test: as above; settings: 5 µM; treatment time 24 h; reporter: 7TFP
Method in brief: as §1

DLD1 [3] = test: TCF/Wnt firefly luciferase reporter signal relative to plate median (fraction of plate median); higher = higher Wnt reporter signal; settings: 5 µM; treatment time 24 h; reporter: 7TFP
Method in brief: as §1

SW480 [4] = test: as above; settings: 5 µM; treatment time 24 h; reporter: 7TFP
Method in brief: as §1

Row | SMILES | cell viability (DLD1 [1]) | cell viability (HCT116) | cell viability (SW480 [2]) | TCF/Wnt firefly luciferase reporter signal (DLD1 [3]) | TCF/Wnt firefly luciferase reporter signal (SW480 [4])
1 | NS(=O)(=O)c1cc2c(cc1Cl)NC(C(Cl)Cl)NS2(=O)=O (stereo not given) | 0.977 ± 0.047 | 1.06 ± 0.078 | 0.973 ± 0.0028 | 1.11 ± 0.29 | 0.991 ± 0.013
2 | CC(N)C(=O)OC(C)(C)Cc1ccc(Cl)cc1 (stereo not given) | 1.11 ± 0.042 | 1.15 ± 0.064 | 1.02 ± 0.036 | 0.945 ± 0.013 | 0.879 ± 0.1
3 | C#CCCCCCCCCCCCc1ccco1 | 0.997 ± 0.033 | 1.03 ± 0.014 | 1.075 ± 0.0071 | 1.145 ± 0.0071 | 0.953 ± 0.096
4 | O=C1O[C@H](CO)[C@@H](O)[C@H](O)[C@H]1O | 1.005 ± 0.0071 | 1.035 ± 0.0071 | 1.085 ± 0.0071 | 0.949 ± 0.051 | 0.945 ± 0.13
5 | O=c1c(O)c(-c2ccc(O)cc2O)oc2cc(O)cc(O)c12 | 1.11 ± 0.11 | 1.155 ± 0.0071 | 1.15 | 1.11 ± 0.099 | 1.11 ± 0.15
6 | CC1=CC(=O)[C@H]2C(C)(C)CCC[C@]2(C)[C@@]1(O)CCc1ccoc1 | 0.976 ± 0.016 | 1.07 ± 0.15 | 0.998 ± 0.018 | 1.1 ± 0.099 | 0.95 ± 0.043
7 | CC1=C(C(=O)O)N2C(=O)[C@@H](NC(=O)[C@H](N)c3ccc(O)cc3)[C@H]2SC1 | 0.977 ± 0.016 | 0.956 ± 0.063 | 0.949 ± 0.086 | 0.907 ± 0.14 | 0.918 ± 0.13
8 | N=C(N)NCCN1CCCCCCC1 | 1.03 ± 0.035 | 1.04 ± 0.11 | 1.04 ± 0.05 | 0.983 ± 0.081 | 1.115 ± 0.0071
9 | O=C1c2cccc(O)c2C(=O)c2c(O)cccc21 | 0.96 ± 0.013 | 0.923 ± 0.12 | 0.992 ± 0.054 | 0.958 ± 0.12 | 1 ± 0.051
10 | CC(Oc1ccccc1)C(=O)N[C@@H]1C(=O)N2[C@@H]1SC(C)(C)[C@@H]2C(=O)O (stereo not given in full) | 0.97 ± 0.032 | 0.928 ± 0.022 | 0.9865 ± 0.00071 | 1.07 ± 0.071 | 1.065 ± 0.0071
11 | C=C(NC(=O)C(=C)NC(=O)c1csc(C2=N[C@@H]3c4csc(n4)[C@H]4NC(=O)c5csc(n5)[C@H]([C@](C)(O)[C@@H](C)O)NC(=O)[C@H]5CSC(=N5)/C(=C/C)NC(=O)[C@H]([C@@H](C)O)NC(=O)c5csc(n5)[C@]3(CC2)NC(=O)[C@H](C)NC(=O)C(=C)NC(=O)[C@H](C)NC(=O)[C@H]([C@@H](C)CC)N[C@@H]2C=Cc3c([C@H](C)O)cc(nc3[C@H]2O)C(=O)O[C@@H]4C)n1)C(N)=O | 0.927 ± 0.044 | 1.05 | 0.999 ± 0.044 | 0.966 ± 0.18 | 1.05 ± 0.071
12 | NS(=O)(=O)c1cc2c(cc1Cl)N=CNS2(=O)=O | 0.965 ± 0.093 | 0.973 ± 0.081 | 0.891 ± 0.018 | 0.828 ± 0.18 | 0.984 ± 0.011
13 | C[C@@H]1C/C=C/C=C/C=C/C=C/[C@H](O[C@@H]2O[C@H](C)[C@@H](O)[C@H](N)[C@@H]2O)C[C@@H]2O[C@](O)(C[C@@H](O)C[C@H]3O[C@@H]3/C=C/C(=O)O1)C[C@H](O)[C@H]2C(=O)O | 1.03 ± 0.08 | 0.915 ± 0.13 | 0.987 ± 0.019 | 0.921 ± 0.033 | 0.962 ± 0.028
14 | CC(=O)NCCCS(=O)(=O)O | 1.03 ± 0.091 | 1.03 ± 0.028 | 1.025 ± 0.0071 | 1.12 ± 0.11 | 1.06 ± 0.071
